Tested on: Vero E6 infected with SARS-CoV-2
Assay: inhibition of SARS-CoV-2 cytopathic effect; higher = more antiviral protection, active = above 15
Details: 48 h

Measured: inhibition of SARS-CoV-2 cytopathic effect

CNC(=O)c1c(I)c(C(=O)NCC(=O)Nc2c(I)c(C(=O)O)c(I)c(C(=O)NCCO)c2I)c(I)c(N(C)C(C)=O)c1I [ioxaglic-acid]
inactive: 1 nM 1.6% | 8.33 nM 1.46% | 100 nM 1.47% | 833.33 nM 0.75% | 10000 nM 0.41%

COC(=O)Nc1nc2cc(SC(C)C)ccc2[nH]1 [methiazole]
inactive: 1 nM 0.45% | 8.33 nM 0.55% | 100 nM 2.08% | 833.33 nM 2.73% | 10000 nM -1.24%

CCCCCCCCCC(=O)OCCN1CCN(CCCN2c3ccccc3Sc3ccc(C(F)(F)F)cc32)CC1 [fluphenazine-decanoate]
inactive: 1 nM -6.37% | 8.33 nM -5.38% | 100 nM -8.72% | 833.33 nM -10.3% | 10000 nM -9.75%

CC[C@]1(O)C[C@@H]2CN(CCc3c([nH]c4ccccc34)[C@@](C(=O)OC)(c3cc4c(cc3OC)N(C)[C@H]3[C@@](O)(C(=O)OC)[C@H](OC(C)=O)[C@]5(CC)C=CCN6CC[C@]43[C@@H]65)C2)C1 [Vinblastine (sulfate)]
inactive: 1 nM -0.48% | 8.33 nM 1.74% | 100 nM -0.03% | 833.33 nM 0.75% | 10000 nM -0.15%

Fc1ccc(Cl)cc1-c1nc(Nc2ccncc2)c2nccnc2n1
inactive: 1 nM -0.85% | 8.33 nM 0.45% | 100 nM -1.96% | 833.33 nM -3.87% | 10000 nM -7.46%

N[C@@H](CCC(=O)N[C@@H](CSN=O)C(=O)NCC(=O)O)C(=O)O [S-nitrosoglutathione]
inactive: 1 nM 0.29% | 8.33 nM 0.8% | 100 nM -1.28% | 833.33 nM -3.1% | 10000 nM -0.66%

COc1cc(C(=O)NCCCCCC(=O)O)cc(OC)c1OC [capobenic-acid]
inactive: 1 nM -6.75% | 8.33 nM -2.2% | 100 nM -0.79% | 833.33 nM -1.85% | 10000 nM 2.8%

NC(=O)c1nc(F)cnc1O [Favipiravir]
inactive: 1 nM -0.26% | 8.33 nM 1.4% | 100 nM -0.55% | 833.33 nM 1.38% | 10000 nM -0.22%

CNCc1cc(-c2ccccc2F)n(S(=O)(=O)c2cccnc2)c1 [vonoprazan]
inactive: 1 nM -3.91% | 8.33 nM -1.43% | 100 nM -1.96% | 833.33 nM -1.21% | 10000 nM -4.64%

COC(=O)N[C@H](C(=O)N1CCC[C@H]1c1ncc(-c2ccc(-c3ccc(-c4cnc([C@@H]5CCCN5C(=O)[C@@H](NC(=O)OC)C(C)C)[nH]4)cc3)cc2)[nH]1)C(C)C [daclatasvir]
inactive: 1 nM -1.73% | 8.33 nM 0.14% | 100 nM -0.71% | 833.33 nM -2.47% | 10000 nM -0.59%

Nc1ccc(C(=O)O)c(O)c1 [aminosalicylate]
inactive: 1 nM -3.85% | 8.33 nM -0.82% | 100 nM -0.9% | 833.33 nM 0.11% | 10000 nM 0.97%

Nc1nc2[nH]cc(CCc3ccc(C(=O)N[C@@H](CCC(=O)O)C(=O)O)cc3)c2c(=O)[nH]1 [pemetrexed]
inactive: 1 nM -1.03% | 8.33 nM 0.64% | 100 nM 1.39% | 833.33 nM -2.48% | 10000 nM -1.3%

CCn1c(-c2nonc2N)nc2cncc(CNC3CCNCC3)c21
inactive: 1 nM 0.63% | 8.33 nM -1.43% | 100 nM -0.75% | 833.33 nM -2.49% | 10000 nM -3.57%

N#Cc1ccncn1 [4-pyrimidinecarbonitrile]
inactive: 1 nM 3.43% | 8.33 nM 1.7% | 100 nM 4.16% | 833.33 nM 0.49% | 10000 nM -3.8%

CN1Cc2ccccc2[C@@H]2c3cccc4[nH]cc(c34)C[C@H]21
inactive: 1 nM 0.05% | 8.33 nM 0.93% | 100 nM -1.06% | 833.33 nM 0.95% | 10000 nM 2.21%

Nc1ncnc2c1c(COc1cccc(Cl)c1)nn2C1CCOCC1
inactive: 1 nM -1.11% | 8.33 nM -0.68% | 100 nM -0.3% | 833.33 nM -1.57% | 10000 nM -0.4%

CCCCNc1ccc(C(=O)OCCN(C)C)cc1 [tetracaine]
inactive: 1 nM 2.75% | 8.33 nM -1.31% | 100 nM -0.22% | 833.33 nM -2.39% | 10000 nM 0.71%
